Assay results as given in the OligoGym collection.
Further: reference of the scale not given here.

What follows are sequences tested against ABCD4 (assay: pooled miR-30 sensor sort-seq; sequence = guide strand). Conditions: shRNA.
With ATACCAGTTCCAGTCCACCTGC the sensor-assay potency score (higher = more potent) was -0.984.
With TAGAAGAGTCGGGCAAAGGAGA the sensor-assay potency score (higher = more potent) was -1.06.
Work on TTCGCTGTCAGTCCTCCTGGTC yielded a sensor-assay potency score (higher = more potent) of -0.858.

These sequences were tested against ABCG2 in the same assay as above. Conditions: shRNA.
TTCTATGAGTGGCTTATCCTGC showed a sensor-assay potency score (higher = more potent) of -0.526.
Work on TAATATTTCTTTCTCAACTGGT yielded a sensor-assay potency score (higher = more potent) of 0.563.
TTTAAAGTCTTCTTCTCTGTTT was tested, and the sensor-assay potency score (higher = more potent) was -0.358.
Sequence AACATCATCTTGTACCACGTAA has a sensor-assay potency score (higher = more potent) of -0.468.
TAACTCTTGAATGACCCTGTTA was tested, and the sensor-assay potency score (higher = more potent) was -0.548.
Work on TACGACTGTGACAATGATCTGA yielded a sensor-assay potency score (higher = more potent) of 0.524.
In the case of TTGAAGACTGTGATCTTCTTCT, the sensor-assay potency score (higher = more potent) is reported as 0.497.
TATAATACTTGGTAACATCCTC showed a sensor-assay potency score (higher = more potent) of 0.377.
TGAGATTGACCAACAGACCTGA was tested, and the sensor-assay potency score (higher = more potent) was 0.275.
Sequence TTACCAAATATTCTTCGCCAGT has a sensor-assay potency score (higher = more potent) of -1.15.
Work on TTCAGCTTTTGTCTCTTTGTAG yielded a sensor-assay potency score (higher = more potent) of -0.298.
For TTTGTCTCTTTGTAGAAGGAGG, the sensor-assay potency score (higher = more potent) was -1.31.

The sequences below were run against ABHD14A in the same assay as above. Conditions: shRNA.
For TGCATTGCGTAGCTTCACCACA, the sensor-assay potency score (higher = more potent) was -1.6.
With TAAGGGTTGGAGTCTTCACAGC the sensor-assay potency score (higher = more potent) was -1.08.
TTGAGTGGGAGCACCTCGCGGT gave a sensor-assay potency score (higher = more potent) of 0.0609.
TAGCTTCACCACAGAGTGGTTG showed a sensor-assay potency score (higher = more potent) of -1.24.
With GAGGTCTGTACCACAGTCGGGC the sensor-assay potency score (higher = more potent) was -1.45.
Sequence TTGCGTAGCTTCACCACAGAGT has a sensor-assay potency score (higher = more potent) of 0.297.
TCTGTGACAGTAGCTGCAGTGT was tested, and the sensor-assay potency score (higher = more potent) was -1.16.
For TGAGTGGGAGCACCTCGCGGTA, the sensor-assay potency score (higher = more potent) was -1.68.
Work on TCCATGAAGCAGCACCACCTCC yielded a sensor-assay potency score (higher = more potent) of -1.75.
With ATGGCCTGCATTGCGTAGCTTC the sensor-assay potency score (higher = more potent) was -1.76.
With TCGAGCCAGGATGTGGTCCAGC the sensor-assay potency score (higher = more potent) was -1.4.

What follows are sequences tested against ABHD14B in the same assay as above. Conditions: shRNA.
For TGCTTCAGGTGCTCAAAGCTGG, the sensor-assay potency score (higher = more potent) was -0.768.
Sequence TCCATATACAATCAGAGCTGGA has a sensor-assay potency score (higher = more potent) of -1.62.
For TTCAGGTGCTCAAAGCTGGTCT, the sensor-assay potency score (higher = more potent) was -0.558.
Work on TAGTTGGCAGCATTGATTTTGT yielded a sensor-assay potency score (higher = more potent) of -0.754.
TTCTGCCAGGTCTCGGAGGAGA gave a sensor-assay potency score (higher = more potent) of -1.13.
AAAGCTGGTCTGACCCATGGGG gave a sensor-assay potency score (higher = more potent) of -0.273.
ATAGTTGGCAGCATTGATTTTG showed a sensor-assay potency score (higher = more potent) of -0.758.
TGGTTTGTCCAGGTAACAGGGG was tested, and the sensor-assay potency score (higher = more potent) was -0.958.
Sequence CTGGTCTCCATATACAATCAGA has a sensor-assay potency score (higher = more potent) of -2.16.
Work on TGGACTGATCACAACCGGGGGG yielded a sensor-assay potency score (higher = more potent) of -0.281.
Work on TTGATTTTGTCAGTGCAGATGG yielded a sensor-assay potency score (higher = more potent) of -0.728.
For TTTGTCCAGGTAACAGGGGTGC, the sensor-assay potency score (higher = more potent) was -1.14.
